We go through five compounds from PubChem BioAssay (NCATS).

Experiment [1] concerns the target Estrogen receptor (Homo sapiens) (UniProt P03372). Nature of the experiment: qHTS assay for small molecule antagonists of estrogen receptor alpha signaling (AID 588513; active means well fitted curve in the direction sought with a large enough effect in the signal ratio, with a control signal flat, not every such curve was filed as active; the % refers to the signal ratio; further: on the % scale 0 is the no-effect control and ±100 the full control effect). The note with it: ER-alpha-UAS-bla HEK293, beta-lactamase ratio, antagonist mode; series mostly up to 76.9 µM. An outline of the steps:
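Antagonist-mode qHTS in ER-alpha-UAS-bla HEK 293 cells: compound titration, 0.5nM estradiol for 18 h, CCF4 fluorescence, Hill-derived IC50.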

For experiment [2] the target is unchanged. Nature of the experiment: qHTS assay for small molecule agonists of estrogen receptor alpha signaling (AID 588514).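 Further: 0% = vehicle only and 100% = reference agonist; nearly all actives have a fitted effect of over 70% in size.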 The note with it: ER-alpha-UAS-bla HEK293, beta-lactamase ratio, 18 h; series mostly up to 76.8 µM. An outline of the steps:
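Cells were plated at 5000/well, incubated 4 hrs at 37 C, dosed with compound titration series, incubated 18 hrs at 37 C, loaded with CCF4 dye for 2 hrs at RT, then fluorescence was read.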
A general note: Quantitative high-throughput screening tests each substance at several concentrations.

Experiment [3] has as its target Peroxisome proliferator-activated receptor gamma (Homo sapiens) (UniProt P37231). Nature of the experiment: qHTS assay for small molecule agonists of peroxisome proliferator-activated receptor gamma signaling (AID 588536; active means well fitted curve in the direction sought with a large enough effect in the signal ratio, with a control signal flat, not every such curve was filed as active; the % refers to the signal ratio;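 further: 0% = DMSO basal wells and 100% = rosiglitazone at 2 µM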). Particulars: HEK293 PPARg-UAS-bla, beta-lactamase ratio, 16 h, percent of rosiglitazone response, DMSO as zero; series mostly up to 76.7 µM. In a few lines: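 GeneBLAzer PPAR-gamma-UAS-bla HEK293 cells in 1% charcoal/dextran-treated FBS medium were treated 16 h at 37 C with compounds. Beta-lactamase activity was read by CCF4 ratio (460/530 nm). Response was normalized to 2 uM rosiglitazone (100%) and DMSO, then Hill-fitted for EC50 and efficacy.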

The target is the same in experiment [4]. Nature of the experiment: qHTS assay for small molecule antagonists of peroxisome proliferator-activated receptor gamma signaling (AID 588537; active means well fitted inhibition curve with a large enough effect in the signal ratio, with a control signal flat, not every such curve was filed as active; the % refers to the signal ratio;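 further: reporter cells co-stimulated with 50 nM rosiglitazone agonist during compound treatment; % of control where 0% means no effect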). Particulars: HEK293 PPARg-UAS-bla, beta-lactamase ratio, antagonist mode; series mostly up to 76.8 µM. An outline of the steps: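 PPARγ-UAS-bla HEK293 cells (3000/well) in 1% charcoal/dextran-stripped FBS are treated with compound, then stimulated with 50 nM rosiglitazone for 16 h at 37 °C. Read-out is CCF4 β-lactamase fluorescence after 2 h at RT. IC50 comes from Hill fits normalised to rosiglitazone and DMSO.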

Experiment [5] has as its target Vitamin D3 receptor (Homo sapiens) (UniProt P11473). Nature of the experiment: qHTS assay for small molecule antagonists of vitamin D receptor signaling (AID 588541).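 Further: receptor activated by calcitriol during compound treatment; on the % scale 0 is the no-effect control and ±100 the full control effect.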 The note with it: HEK293T VDR-UAS-bla, beta-lactamase ratio, antagonist mode; series mostly up to 76.7 µM. In a few lines: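 VDR-UAS-bla HEK293T cells in 2% charcoal-stripped FBS were stimulated with 1-alpha,25-dihydroxyvitamin D3 (3 nM final) plus compound for 16 h at 37 C. The beta-lactamase CCF4 readout was normalized to 50 nM agonist and DMSO, and Hill fits gave IC50.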

Experiment [6] can be described thus: qHTS assay for small molecule agonists of retinoid X receptor alpha signaling (AID 588544).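 On activation: 0% = DMSO basal wells and 100% = reference agonist.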 Particulars: HEK293T RXRa-UAS-bla, beta-lactamase reporter, 18 h; 530 nm emission.
The target in experiment [7] is Retinoic acid receptor RXR-alpha (Homo sapiens) (UniProt P19793). The experiment is described as above. The note with it: HEK293T RXRa-UAS-bla, beta-lactamase reporter, 18 h; series mostly up to 76.7 µM.
Retinoic acid receptor RXR-alpha (Homo sapiens), sequence (P19793 whole entry, looked up): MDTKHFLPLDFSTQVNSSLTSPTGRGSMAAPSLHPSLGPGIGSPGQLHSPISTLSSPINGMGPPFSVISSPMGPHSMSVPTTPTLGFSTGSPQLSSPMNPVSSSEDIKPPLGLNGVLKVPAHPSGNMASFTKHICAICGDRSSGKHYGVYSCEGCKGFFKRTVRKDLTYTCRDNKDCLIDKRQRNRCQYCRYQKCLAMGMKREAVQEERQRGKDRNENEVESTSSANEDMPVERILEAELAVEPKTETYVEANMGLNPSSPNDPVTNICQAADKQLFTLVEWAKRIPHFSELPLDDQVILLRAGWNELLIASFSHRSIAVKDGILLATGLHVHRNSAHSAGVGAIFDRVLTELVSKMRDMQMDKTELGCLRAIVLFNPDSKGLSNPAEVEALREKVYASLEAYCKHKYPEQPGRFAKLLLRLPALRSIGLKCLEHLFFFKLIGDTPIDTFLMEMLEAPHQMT
The target in experiment [8] is Thyroid hormone receptor beta (Homo sapiens) (UniProt P10828). Nature of the experiment: qHTS assay for small molecule agonists of thyroid hormone receptor beta signaling (AID 588545).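 Further: 0% = DMSO only and 100% = 10 nM T3.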 The note with it: TR-UAS-bla GripTite HEK 293, beta-lactamase ratio, agonist mode, 18 h; series mostly up to 76.7 µM. An outline of the steps: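 Stimulation of a TR-driven beta-lactamase reporter was quantified in GripTite HEK 293 cells. Compound series ran for 18 hrs; curves were normalized to T3 and DMSO controls and fitted to yield EC50.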
Thyroid hormone receptor beta (Homo sapiens), sequence (P10828 whole entry, looked up): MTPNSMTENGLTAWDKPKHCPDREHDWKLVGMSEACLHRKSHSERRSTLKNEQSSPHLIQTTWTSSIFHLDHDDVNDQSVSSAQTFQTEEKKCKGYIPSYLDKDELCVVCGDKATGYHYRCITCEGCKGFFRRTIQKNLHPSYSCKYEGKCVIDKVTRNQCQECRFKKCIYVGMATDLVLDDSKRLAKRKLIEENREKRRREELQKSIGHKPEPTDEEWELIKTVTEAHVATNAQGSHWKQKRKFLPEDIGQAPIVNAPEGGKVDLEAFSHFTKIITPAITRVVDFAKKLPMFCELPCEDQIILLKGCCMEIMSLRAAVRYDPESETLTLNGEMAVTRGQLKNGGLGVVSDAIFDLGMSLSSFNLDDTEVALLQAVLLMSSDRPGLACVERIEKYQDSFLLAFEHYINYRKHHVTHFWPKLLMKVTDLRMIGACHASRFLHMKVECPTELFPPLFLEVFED

Experiment [9] can be described thus: qHTS assay for small molecule antagonists of retinoid X receptor alpha signaling (AID 588546; active means well fitted inhibition curve with a large enough effect in the signal ratio, with a control signal flat, not every such curve was filed as active; the % refers to the signal ratio;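 further: cells stimulated with 9-cis-retinoic acid as agonist; on the % scale 0 is the no-effect control and ±100 the full control effect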). Particulars: HEK293T RXRa-UAS-bla, beta-lactamase ratio, antagonist mode; measured here: W530 green channel, cytotoxicity proxy. An outline of the steps: (§1)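 Beta-lactamase reporter inhibition, read as CCF4 fluorescence ratio (ex 405, em 460/530 nm) after 2 h at RT. HEK293T UAS-bla cells, 2500/well, were stimulated with 9-cis-RA at 500 or 100 nM final alongside test compound for 18 h at 37 C.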

Experiment [10] concerns the target Retinoic acid receptor RXR-alpha (Homo sapiens) (UniProt P19793). The description is as above. The note with it: HEK293T RXRa-UAS-bla, beta-lactamase ratio, antagonist mode. An outline of the steps: as §1
The nature of experiment [11]: qHTS assay for small molecule activators of the nuclear factor-kappa B (NF-kB) signaling pathway (AID 651749; active means well fitted activation curve with a large enough effect in the signal ratio; the % refers to the signal ratio; further: % of control where 0% means no effect). Particulars: NF-kB-bla ME-180 cells, beta-lactamase FRET ratio, 16 h; activation: stronger effect = higher value. An outline of the steps: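 NF-kB-bla ME-180 cells carrying a beta-lactamase reporter under an NF-kB response element, 2,000 cells/well, exposed to compound for 16 hr at 37C; FRET-based beta-lactamase fluorescence read-out of pathway activation.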

Experiment [12] in a line: qHTS assay for environmental chemicals that activate the Aryl hydrocarbon Receptor (AhR) signaling pathway (AID 651777; active means well fitted curve in the direction sought with a large enough effect; an effect the other way counts as inactive or inconclusive; further: % of control where 0% means no effect; nearly all actives have a fitted effect of over 15% in size). Particulars: 1A2-DRE human hepatoma cells, luciferase, 24 h; activation: stronger effect = higher value. An outline of the steps:
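Concentration–response screening used 1,200 1A2-DRE cells per well, 24 hr compound exposure (37 C, 5% CO2), and One-Glo luminescence as the AhR-driven CYP1A2 reporter signal.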

The target of experiment [13] is Peroxisome proliferator-activated receptor alpha (Homo sapiens) (UniProt Q07869). Nature of the experiment: qHTS assay for small molecule agonists of the peroxisome proliferator-activated receptor alpha (PPARalpha) signaling pathway (AID 651778; active means well fitted curve in the direction sought with a large enough effect; an effect the other way counts as inactive or inconclusive; further: % of control where 0% means no effect). The note with it: PathHunter PPARalpha complementation, chemiluminescence, 6 h; max response: stronger effect = higher value. An outline of the steps: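 Enzyme-fragment complementation assay in which ligand-bound PPARalpha translocates and forms an active enzyme that generates chemiluminescence. Cells were plated overnight, exposed to compound for 6 hr at 37 C, and then given detection reagent for 60 min at room temperature.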
Peroxisome proliferator-activated receptor alpha (Homo sapiens), sequence (Q07869 whole entry, looked up, the tested form may be a part): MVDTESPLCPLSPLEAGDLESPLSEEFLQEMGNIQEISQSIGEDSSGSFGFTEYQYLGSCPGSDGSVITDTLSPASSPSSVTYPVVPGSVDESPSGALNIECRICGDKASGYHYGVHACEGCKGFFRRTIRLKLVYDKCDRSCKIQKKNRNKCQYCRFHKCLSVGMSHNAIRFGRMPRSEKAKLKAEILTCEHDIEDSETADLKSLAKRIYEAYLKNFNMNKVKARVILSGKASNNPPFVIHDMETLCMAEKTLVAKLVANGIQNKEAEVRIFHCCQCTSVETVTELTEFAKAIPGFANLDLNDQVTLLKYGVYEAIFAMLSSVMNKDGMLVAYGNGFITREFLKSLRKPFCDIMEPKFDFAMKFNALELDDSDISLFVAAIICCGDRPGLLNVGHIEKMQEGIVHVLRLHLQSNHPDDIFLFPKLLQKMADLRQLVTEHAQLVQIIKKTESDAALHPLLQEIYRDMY

The nature of experiment [14]: qHTS assay for small molecule agonists of the antioxidant response element (ARE) signaling pathway measured by Nrf2-dependant transcriptional activity - cell viability counter screen (AID 720653; active means well fitted curve in the direction sought with a large enough effect in the repeat runs; an effect the other way counts as inactive or inconclusive; further: on the % scale 0 is the no-effect control and ±100 the full control effect). The note with it: ARE-bla HepG2 viability, CellTiter-Glo ATP luminescence, 16 h; max response: stronger effect = lower value. In a few lines:
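ARE-bla HepG2 cells treated with compounds for 16 h at 37C; this counter screen measures viability as intracellular ATP by CellTiter-Glo luminescence after 30 min at room temperature.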

Experiment [15] in a line: qHTS assay for cell viability of HEK293 cells (AID 743288; active means well fitted curve in the direction sought with a large enough effect; an effect the other way counts as inactive or inconclusive; further: on the % scale 0 is the no-effect control and ±100 the full control effect; nearly all actives have a fitted effect of over 50% in size). The note with it: ATP luminescence (CellTiter-Glo), 18 h; max response: stronger effect = lower value. In a few lines: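 Luminescent ATP quantitation served as the viability read-out. Cells (parental HEK293, 2,000/well) received compounds after at least 5 h at 37 C and were exposed for 18 h before a 30 min room-temperature reagent step.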

Experiment [16] can be described thus: qHTS assay for cell viability of the p53RE-bla HCT-116 cell line (AID 743292; active means well fitted curve in the direction sought with a large enough effect; an effect the other way counts as inactive or inconclusive; further: on the % scale 0 is the no-effect control and ±100 the full control effect; nearly all actives have a fitted effect of over 55% in size). The note with it: p53RE-bla HCT-116 viability, ATP luminescence, 16 h; series mostly up to 95 µM. An outline of the steps:
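Compound-exposed HCT-116 (p53RE-bla) cells, 4,000 per well, were kept 16 h at 37 C following a 5 h preincubation. Cell number was estimated from total ATP by CellTiter-Glo luminescence read after 30 min at room temperature.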

For experiment [17], the target named is Nuclear receptor subfamily 1 group I member 2 (Rattus norvegicus) (UniProt Q9R1A7). Nature of the experiment: qHTS assay for small molecule activators of the rat pregnane X receptor (rPXR) signaling pathway (AID 651751; call rule not given here; further: 0% is about no effect). The note with it: rPXR reporter cells, luciferase (One-Glo), 24 h.
Nuclear receptor subfamily 1 group I member 2 (Rattus norvegicus), sequence (Q9R1A7 whole entry, looked up): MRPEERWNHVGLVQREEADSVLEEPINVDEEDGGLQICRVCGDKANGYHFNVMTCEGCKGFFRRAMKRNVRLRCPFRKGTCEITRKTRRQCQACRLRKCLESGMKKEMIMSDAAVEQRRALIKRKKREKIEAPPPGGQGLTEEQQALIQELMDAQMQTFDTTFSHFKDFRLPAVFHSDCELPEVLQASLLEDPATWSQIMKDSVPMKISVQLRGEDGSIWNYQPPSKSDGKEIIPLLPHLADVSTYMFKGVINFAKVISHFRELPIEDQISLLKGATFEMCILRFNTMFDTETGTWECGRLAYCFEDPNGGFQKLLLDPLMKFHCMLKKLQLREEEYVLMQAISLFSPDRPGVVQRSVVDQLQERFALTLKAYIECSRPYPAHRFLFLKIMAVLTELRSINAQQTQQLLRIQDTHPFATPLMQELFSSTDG
Experiment [18] in a line: qHTS assay for small molecule activators of the human pregnane X receptor (PXR) signaling pathway (AID 720659; call rule not given here; further: 0% is about no effect). Particulars: DPX-2 HepG2 CYP3A4-luciferase, 24 h; series mostly up to 92.3 µM.
Experiment [19] addresses Vitamin D3 receptor (Homo sapiens) (UniProt P11473). Nature of the experiment: qHTS assay for small molecule agonists of vitamin D receptor signaling (AID 588543).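 Further: 0% = DMSO basal and 100% = reference agonist control.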 The note with it: HEK293T VDR-UAS-bla, beta-lactamase ratio, 16 h; series mostly up to 76.8 µM. In a few lines:
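Measured: β-lactamase reporter activity (CCF4, 405 nm excitation, 460/530 nm emission) in HEK293T VDR-UAS-bla cells after 16 h compound exposure at 37 °C. Normalization against 50 nM 1α,25-dihydroxyvitamin D3 and DMSO; Hill-fit EC50.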

Experiment [20] in a line: qHTS assay for small molecule antagonists of peroxisome proliferator-activated receptor delta signaling (AID 588535).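 Further: cells co-treated with a PPAR-delta agonist as stimulator during compound exposure.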 The note with it: HEK293T PPARd-UAS-bla, beta-lactamase FRET ratio, 18 h; 460 nm channel. An outline of the steps:
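Antagonist-mode beta-lactamase reporter (GeneBLAzer PPAR-delta-UAS-bla) in HEK293T cells, 2% charcoal/dextran FBS, 4000 cells/well. Compound titrations, 18 h at 37 C; CCF4 ratio read, IC50 and efficacy from Hill fits.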

Results filed as inconclusive are left out. Calls of active or inactive are those of the source. Unless noted, the call rests on the fitted dose curve.

Estrogen receptor (Homo sapiens), sequence (P03372 whole entry, looked up): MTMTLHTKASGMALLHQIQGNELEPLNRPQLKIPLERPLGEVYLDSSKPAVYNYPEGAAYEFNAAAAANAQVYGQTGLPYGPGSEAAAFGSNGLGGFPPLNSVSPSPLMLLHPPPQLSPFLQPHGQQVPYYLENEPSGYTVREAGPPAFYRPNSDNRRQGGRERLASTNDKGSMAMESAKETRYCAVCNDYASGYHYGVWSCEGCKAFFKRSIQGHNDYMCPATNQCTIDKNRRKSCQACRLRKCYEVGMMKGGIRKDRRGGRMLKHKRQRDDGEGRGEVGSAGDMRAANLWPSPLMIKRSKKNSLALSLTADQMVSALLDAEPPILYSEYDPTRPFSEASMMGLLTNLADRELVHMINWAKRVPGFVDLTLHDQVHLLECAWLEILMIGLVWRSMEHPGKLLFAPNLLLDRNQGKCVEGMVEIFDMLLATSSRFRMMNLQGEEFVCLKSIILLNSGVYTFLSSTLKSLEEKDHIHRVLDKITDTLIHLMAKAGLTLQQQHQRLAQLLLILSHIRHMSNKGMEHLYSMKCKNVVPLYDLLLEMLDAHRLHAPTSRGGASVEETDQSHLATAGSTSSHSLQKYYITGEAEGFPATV
Vitamin D3 receptor (Homo sapiens), sequence (P11473 whole entry, looked up): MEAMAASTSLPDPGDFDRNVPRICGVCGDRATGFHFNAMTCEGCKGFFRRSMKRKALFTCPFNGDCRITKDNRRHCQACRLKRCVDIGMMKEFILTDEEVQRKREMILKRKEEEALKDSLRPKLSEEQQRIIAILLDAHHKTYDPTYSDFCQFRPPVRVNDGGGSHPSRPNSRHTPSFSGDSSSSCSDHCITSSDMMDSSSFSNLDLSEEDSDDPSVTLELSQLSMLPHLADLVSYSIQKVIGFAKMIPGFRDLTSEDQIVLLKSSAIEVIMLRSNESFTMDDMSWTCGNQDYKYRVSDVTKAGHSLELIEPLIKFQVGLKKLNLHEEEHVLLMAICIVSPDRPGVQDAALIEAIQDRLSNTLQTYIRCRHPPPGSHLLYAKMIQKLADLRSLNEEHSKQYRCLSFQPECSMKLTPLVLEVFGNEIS
Peroxisome proliferator-activated receptor gamma (Homo sapiens), sequence (P37231 whole entry, looked up): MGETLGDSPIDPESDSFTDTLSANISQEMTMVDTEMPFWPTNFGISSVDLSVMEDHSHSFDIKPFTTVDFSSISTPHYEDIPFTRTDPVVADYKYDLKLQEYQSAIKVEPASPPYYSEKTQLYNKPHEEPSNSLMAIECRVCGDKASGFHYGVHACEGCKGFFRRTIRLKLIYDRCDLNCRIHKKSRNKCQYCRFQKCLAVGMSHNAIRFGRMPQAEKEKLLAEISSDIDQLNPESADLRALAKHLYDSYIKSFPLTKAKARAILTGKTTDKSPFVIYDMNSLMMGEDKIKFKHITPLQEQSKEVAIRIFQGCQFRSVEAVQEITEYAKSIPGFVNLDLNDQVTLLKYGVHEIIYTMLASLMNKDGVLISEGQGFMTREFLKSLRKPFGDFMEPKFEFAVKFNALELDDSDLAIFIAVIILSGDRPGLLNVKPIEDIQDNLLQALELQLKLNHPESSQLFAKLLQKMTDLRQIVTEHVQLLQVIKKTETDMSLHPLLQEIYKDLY

Take `c1ccc2c(c1)Cc1ccccc1-2`: the Potency entry in [1], in experiment [2], in experiment [4], in experiment [5], in experiment [7] and in experiment [8] was “inactive” each time. In addition, in experiment [16], the Potency result is “inactive”. The outcome in experiment [3] and in experiment [18] was inactive. The max response in experiment [6] was -12.1%; in experiment [9], -16.6%; in experiment [10] it was -2.65% (inactive); in experiment [13], -0.262% (inactive); in experiment [14], -7.29% (inactive); in experiment [15], -4.41% (inactive). Moreover, in experiment [17], the max response is -3.34% (inactive). Further, the activation is -1.09% (inactive) in experiment [11] and 1.34% (inactive) in experiment [12].
`OCC(CO)(CO)COCC(CO)(CO)CO`: the Potency entry in experiment [1], in experiment [2], in [4], in experiment [7], in experiment [8] and in experiment [16] was “inactive” each time. The result in experiment [3] and in [19] was inactive. Besides, the max response in experiment [6] is -6.03%; in experiment [9], -4.98%; in [10], -11.8% (inactive); in [13], 0.242% (inactive); in experiment [14], 3.18% (inactive); in experiment [15] it was -12.4% (inactive). In [17], the max response is 3.21% (inactive). For the same compound, the activation in [11] is -2.64% (inactive); in [12] it was 3.82% (inactive).
For the compound `O=C(OCC1CCC2OC2C1)C1CCC2OC2C1` (centres undefined), the Potency result in experiment [1], in [2], in experiment [4], in experiment [7], in experiment [8] and in experiment [16] was “inactive” each time. Also, the max response in experiment [20] is -2.67%; in [6], -10.9%; in experiment [9], 1.3%; in experiment [10] it was -6.03% (inactive); in experiment [13], 0.673% (inactive); in experiment [14], -4.32% (inactive). In [17], the max response is 1.7% (inactive). Also, the result in experiment [3], in experiment [19] and in experiment [18] was inactive. Besides, the activation in experiment [11] is 1.33% (inactive); in experiment [12], 1.05% (inactive).
As to `C[Si]1(C)O[Si](C)(C)O[Si](C)(C)O[Si](C)(C)O[Si](C)(C)O1`, the Potency result in experiment [1], in experiment [2], in experiment [4], in [8] and in experiment [16] was “inactive” each time. Also, the max response in experiment [20] is 5.15%; in experiment [6], -18.1%; in experiment [9], -10.4%; in experiment [10] it was 2.84% (inactive); in experiment [13], -3.04% (inactive); in experiment [14], -13.9% (inactive). Also, the max response in experiment [15] is -11.9% (inactive); in [17], -3.44% (inactive). Besides, the result in [3], in experiment [19] and in experiment [18] was inactive. The activation in experiment [11] was -6.08% (inactive); in experiment [12], 0.106% (inactive).
For `CC(=O)/C=C/C1C(C)=CCCC1(C)C` (centres undefined), the Potency result in experiment [1], in [2], in [4], in experiment [5], in [7] and in [8] was “inactive” throughout. Also, the Potency entry in experiment [16] was “inactive”. The max response in [20] was -18.3%; in experiment [6], 0.774%; in [9] it was 1.01%; in experiment [10] it was -10.8% (inactive); in experiment [13] it was -0.682% (inactive); in [14] it was 1.13% (inactive). Moreover, the max response in experiment [15] was -13.5% (inactive); in experiment [17], 8.79% (inactive). Moreover, the result in [3] and in experiment [19] was inactive. In addition, in experiment [12], the activation was 0.579% (inactive).
